The values that follow come from PubChem BioAssay (NCATS).

For test [1], the target named is Lysosomal acid glucosylceramidase (Homo sapiens) (UniProt P04062). The test is described as follows: Glucocerebrosidase-p2 (AID 348; in the data active = potency below about 10 µM; also: potency is read from the fitted curve at half-maximal effect). Particulars: purified GBA, blue fluorogenic substrate, 40 min. The essentials:
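Normal human glucocerebrosidase (0.2 nM) with blue fluorogenic substrate (80 uM final) in citrate/phosphate pH 5.9 with 10mM sodium taurocholate, 0.01% tween-20; 40 min RT, NaOH/glycine stop; fluorescence Ex 365/Em 440; AC50 from a titration from 0.6 nM upwards.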

Test [2] in a line: AP1 Signaling Pathway (AID 357; active = well fitted curve in either direction with a large enough effect, not every such curve was filed as active; also: % is scaled to controls: 0 for no effect and ±100 for the full control effect). The note with it: ME-180 AP-1-bla reporter, EGF-induced, beta-lactamase ratio, 5 h; at 7.69 µM (top of the series) unless noted. The essentials: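 First, ME-180 AP-1-bla cells were cultured overnight at 37 °C in low-serum Opti-MEM. Next, titrated compounds with EC50 EGF were incubated 5 hours. Finally, CCF4 was added for 2.5 hours and the 460/530 nm ratio recorded.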

Test [3] addresses Cytochrome P450 1A2 (Homo sapiens) (UniProt P05177). The test is described as follows: p450-cyp1a2 (AID 410; calls by dose curve; also: potency is read from the fitted curve at half-maximal effect). Particulars: recombinant CYP1A2, luciferin-ME demethylation, luminescence; series mostly up to 57 µM. The essentials: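 20nM CYP1A2, 100uM Luciferin-ME (=Km), 100mM KPO4; cpd 10 min RT; +NADPH regen, 60 min RT; stop/detect 20 min; luminescence. Normalized to furafylline 57 uM = full inhibition.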

The nature of test [4]: NFAT Signaling Pathway (AID 444; active = well fitted curve in either direction with a large enough effect, not every such curve was filed as active;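 also: carbachol stimulus at about its EC50 of 1 µM final; % is scaled to controls: 0 for no effect and ±100 for the full control effect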). The note with it: Jurkat NFAT-bla M1, carbachol, beta-lactamase ratio, 5 h; at 7.69 µM (top of the series) unless noted. The essentials: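 Read-out: CCF4 FRET ratio (460 nm/530 nm) after 1 h RT dye loading, used for %activity and AC50 from titration series. Cells: Jurkat NFAT-β-lactamase/M1 line, treated with compound plus 1 uM carbachol for 5 h, 37 °C.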

Test [5] in a line: Stat Signaling Pathway (AID 446; active = well fitted curve in either direction with a large enough effect, not every such curve was filed as active;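 also: ME-180 cervical cancer cells given 40 pM IL-6 alongside compound; SIE-controlled beta-lactamase reporter measured as 460/530 nm FRET emission ratio; % is scaled to controls: 0 for no effect and ±100 for the full control effect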). The note with it: ME-180 SIE beta-lactamase reporter, IL-6 stimulated, 5 h; at 7.69 µM (top of the series) unless noted. The method, boiled down: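 Normalization used AC90 stimulation (300 pM IL-6) and AC90 inhibition (125 nM pan-JAK inhibitor at 40 pM IL-6). The underlying signal is SIE-driven beta-lactamase in ME-180 cells after 5 h IL-6 exposure with compound.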

The target of test [6] is Glucocorticoid receptor (Homo sapiens) (UniProt P04150). The test is described as follows: GR-GFP Redistribution (AID 450;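 active = compounds whose dose series gives a full or clear partial fitted curve of increased nuclear translocation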; also: potency is read from the fitted curve at half-maximal effect). Particulars: U2OS GR-GFP nuclear translocation, laser cytometry, 2 h.
Test [7] shares this target. Kind of test: GR-EFC Redistribution (AID 451; calls by dose curve; also: potency is read from the fitted curve at half-maximal effect). The note with it: CHO-K1 GR-EFC translocation, beta-gal luminescence, 2 h. The method, boiled down:
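Translocation of GR-ED fusion to nuclear EA restores b-gal, read by luminescence after 1 h room-temperature detection. Engineered CHO-K1 biosensor cells, 1,000/well, exposed 2 h at 37 C to titrations up to 46 uM final.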

The target in test [8] is Mitogen-activated protein kinase 10 (Mus musculus) (UniProt Q61831). The test is described as follows: JNK3 AlphaScreen Assay (AID 530; active = well fitted curve in either direction with a large enough effect, not every such curve was filed as active;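 also: kinase came from lysate of stimulated human HepG2 cells; signal reports phosphorylation of biotinylated GST-cJun 1-79 at Ser73 with 10 µM ATP; % is scaled to controls: 0 for no effect and ±100 for the full control effect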). Particulars: JNK3 lysate, c-Jun phosphorylation; series mostly up to 57.1 µM. The essentials: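 Kinase buffer: 20 mM Tris-HCl pH 7.6, 10 mM MgCl2, 1 mM DTT, 0.1 mM Na3VO4, 0.01% Tween-20; ATP 10 uM. Substrate biotin-GST-cJun(1-79), enzyme from activated HepG2 lysates. Detection by Ser73 phospho-antibody AlphaScreen.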

In test [9] the target is 3',5'-cyclic-AMP phosphodiesterase 4B (Homo sapiens) (UniProt Q07343). The test is described as follows: qHTS Assay for Inhibitors of PDE-IV (AID 607; active = well fitted activation curve with a large enough effect in the main read-out, with a control signal flat, not every such curve was filed as active; also: % of control where 0% means no effect). Particulars: HEK293 ACTOne CNG channel cells, membrane potential fluorescence; series mostly up to 22.9 µM. The essentials:
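HEK293 ACTOne cells with CNG channel (1000/well), endogenous PDE4; membrane potential dye, compounds up to 22.9 uM final. Fluorescence Ex 535/Em 590; RO 20-1724 (100 uM final) as reference.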

In test [10] the target is Cytochrome P450 3A4 (Homo sapiens) (UniProt P08684). The test is described as follows: qHTS Assay for Activators of Cytochrome P450 3A4 (AID 885). Also: nearly all actives have a fitted effect of over 65% in size. Also: potency is read from the fitted curve at half-maximal effect. The note with it: recombinant CYP3A4, Luciferin-PPXE luminescence, 60 min; series mostly up to 57.1 µM. The method, boiled down:
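Human CYP3A4 dealkylates Luciferin-PPXE to luciferin, which luciferase detection converts to light. Substrate was at its KM (25uM), buffer 200mM KPO4, reaction 60 min at RT.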
In general terms: qHTS replaces the single test concentration by a dilution series.

In test [11] the target is Dual specificity protein kinase CLK4 (Homo sapiens) (UniProt Q9HAZ1). The test is described as follows: qHTS Assay for Inhibitors of CDC-like Kinase 4 (Kinase-Glo Assay) (AID 1770). Also: nearly all actives have a fitted effect of over 65% in size. Also: potency is read from the fitted curve at half-maximal effect. The note with it: recombinant Clk4, Kinase-Glo ATP depletion luminescence; series mostly up to 66.7 µM. The essentials: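 Clk4 25 nM, RS peptide 100 uM, ATP 1 uM, pH 7.5 Tris, 10 mM MgCl2, 2.5 mM DTT; 4.5 h RT; ATP depletion read by Kinase-Glo luminescence.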

For test [12] the target is unchanged. Kind of test: qHTS Assay for Inhibitors of CDC-like Kinase 4 (ADP-Glo Assay) (AID 1771). Also: nearly all actives have a fitted effect of over 70% in size. Also: potency is read from the fitted curve at half-maximal effect. The note with it: recombinant CLK4, ADP-Glo luminescence; series mostly up to 80 µM. The method, boiled down: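 25 nM Clk4, 100 uM RS peptide, 1 uM ATP (final); 2 mM MgCl2, 0.5 mM EGTA, 2.5 mM DTT, 0.01% Triton X-100; 1 hr RT. ADP-Glo readout: ATP depletion 45 min, conversion/luciferase 30 min, luminescence.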

Test [13] has the same target. The test is described as follows: qHTS Assay for Inhibitors of CDC-like Kinase 4 (ADP-FP Assay) (AID 1795).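 Also: recombinant human CLK4 phosphorylating RS repeat peptide at 1 µM ATP; % is scaled to controls: 0 for no effect and ±100 for the full control effect; nearly all actives have a fitted effect of over 60% in size.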 The note with it: Transcreener ADP fluorescence polarization; series mostly up to 50 µM. The essentials:
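Kinase activity was followed as ADP output, converted from fluorescence polarization with a calibration curve. Reactions ran one hour at low ATP (1 uM) with RS peptide substrate.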

A short description of test [14]: Primary qHTS for small molecule stabilizers of the endoplasmic reticulum resident proteome: Secreted ER Calcium Modulated Protein (SERCaMP) assay (AID 1508630). Also: % is scaled to controls: 0 for no effect and ±100 for the full control effect. The note with it: SH-SY5Y GLuc-SERCaMP (Gaussia luciferase released on ER calcium loss) secretion, thapsigargin, luminescence; series mostly up to 38.4 µM. The method, boiled down: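 The SH-SY5Y reporter protocol was run at 3 concentrations up to 38.3 uM (primary) or 11 concentrations (follow-up): 16 h compound, 100 nM thapsigargin for 4 h, then extracellular luciferase luminescence.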

Test [15] addresses Cytochrome P450 3A4 (Homo sapiens) (UniProt P08684). The test is described as follows: qHTS Assay for Inhibitors and Substrates of Cytochrome P450 3A4 (AID 884). Also: nearly all actives have a fitted effect of over 50% in size. Also: potency is read from the fitted curve at half-maximal effect. The note with it: recombinant CYP3A4, Luciferin-PPXE luminescence; series mostly up to 57.1 µM. The method, boiled down:
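Luminescent readout of luciferin produced by CYP3A4 (20 nM) dealkylation of Luciferin-PPXE, 25 uM (its KM). NADPH-driven reaction ran 60 min at RT after 10 min compound preincubation; data scaled to 57 uM ketoconazole as 100% inhibition.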

The target of test [16] is Ubiquitin carboxyl-terminal hydrolase 1 (Homo sapiens) (UniProt O94782). The test is described as follows: Inhibitors of USP1/UAF1: Pilot qHTS (AID 504865).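 Also: rhodamine fluorescence freed from ubiquitin-rhodamine substrate followed over time; top concentration of the series differs between compounds; % is scaled to controls: 0 for no effect and ±100 for the full control effect; nearly all actives have a fitted effect of over 35% in size.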 Particulars: purified USP1/UAF1, Ub-rhodamine cleavage fluorescence; series mostly up to 54.9 µM. The essentials: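 Enzyme-free wells gave the negative control, while test wells held 1nM USP1/UAF1 preincubated with compound for 15 min at room temperature. Ub-Rho at 150nM final started the reaction, and fluorescence at 480/540 nm was recorded kinetically.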

Test [17] deals with Cytochrome P450 2D6 (Homo sapiens) (UniProt P10635). The test is described as follows: qHTS Assay for Inhibitors and Substrates of Cytochrome P450 2D6 (AID 891). Also: potency is read from the fitted curve at half-maximal effect; nearly all actives have a fitted effect of over 60% in size. Particulars: recombinant CYP2D6, luciferin-ME EGE luminescence; series mostly up to 57.1 µM. The essentials: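 Luminescent read-out of luciferin formed by 5 nM human CYP2D6 demethylating 30 uM Luciferin-ME EGE (Km level) over 60 min at room temperature after NADPH regeneration addition. Data normalized to full inhibition by 1.43 uM quinidine.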

The target of test [18] is Cytochrome P450 2C19 (Homo sapiens) (UniProt P33261). The test is described as follows: qHTS Assay for Inhibitors and Substrates of Cytochrome P450 2C19 (AID 899). Also: potency is read from the fitted curve at half-maximal effect; nearly all actives have a fitted effect of over 60% in size. The note with it: recombinant CYP2C19, luciferin-H EGE luminescence; series mostly up to 57.1 µM. The method, boiled down:
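Luminescence readout of luciferin formed from 10uM Luciferin-H EGE (KM level) by 5 nM CYP2C19 in 50mM KPO4. 60 min NADPH-driven reaction at 37C after 10 min compound preincubation; data scaled to 57uM ketoconazole inhibition.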

A short description of test [19]: qHTS Assay for Identification of Small Molecule Agonists for Hypoxia Response Element Signaling Pathway (AID 914; active = well fitted activation curve with a large enough effect in the signal ratio, with a control signal flat, not every such curve was filed as active; the % refers to the signal ratio; also: potency is read from the fitted curve at half-maximal effect). The note with it: ME-180 (cervical carcinoma) HRE-bla reporter, beta-lactamase ratio, CoCl2, 17 h; activation: active compounds read high. The method, boiled down: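 qHTS titration; ME-180 HRE-bla cells; EC50 CoCl2 co-treatment, 17 h at 37 degrees Celsius; CCF4 dye, ex 405nm, em 460nm and 530nm; %Activity from ratio; AC50.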

Molecules are shown by their SMILES. A number with no mark means an inactive call. Results filed as inconclusive are left out. Calls of active or inactive are those of the source. Unless noted, calls follow the shape of the dose curve; as a rule, active = well fitted curve in the direction sought with a large enough effect; inconclusive = small, poorly fitted or top-dose-only effect, or another doubt; inactive = no such curve, though single readings can be large; an effect the other way counts as inactive or inconclusive.

Dual specificity protein kinase CLK4 (Homo sapiens), sequence (Q9HAZ1 whole entry, looked up): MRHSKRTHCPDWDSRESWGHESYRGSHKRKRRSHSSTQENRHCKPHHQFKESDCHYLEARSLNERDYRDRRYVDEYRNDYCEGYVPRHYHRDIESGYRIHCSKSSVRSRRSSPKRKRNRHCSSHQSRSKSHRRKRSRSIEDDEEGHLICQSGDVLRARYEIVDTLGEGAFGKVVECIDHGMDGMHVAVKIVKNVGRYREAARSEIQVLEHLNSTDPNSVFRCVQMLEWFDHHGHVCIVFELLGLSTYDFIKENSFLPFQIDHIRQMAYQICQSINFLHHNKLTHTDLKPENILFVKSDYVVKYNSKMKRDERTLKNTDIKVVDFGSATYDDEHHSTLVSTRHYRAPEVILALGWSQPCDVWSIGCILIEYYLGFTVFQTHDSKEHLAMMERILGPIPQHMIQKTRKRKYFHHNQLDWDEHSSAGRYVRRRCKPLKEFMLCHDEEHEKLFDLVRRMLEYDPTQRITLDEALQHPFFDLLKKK
Glucocorticoid receptor (Homo sapiens), sequence (P04150 whole entry, looked up): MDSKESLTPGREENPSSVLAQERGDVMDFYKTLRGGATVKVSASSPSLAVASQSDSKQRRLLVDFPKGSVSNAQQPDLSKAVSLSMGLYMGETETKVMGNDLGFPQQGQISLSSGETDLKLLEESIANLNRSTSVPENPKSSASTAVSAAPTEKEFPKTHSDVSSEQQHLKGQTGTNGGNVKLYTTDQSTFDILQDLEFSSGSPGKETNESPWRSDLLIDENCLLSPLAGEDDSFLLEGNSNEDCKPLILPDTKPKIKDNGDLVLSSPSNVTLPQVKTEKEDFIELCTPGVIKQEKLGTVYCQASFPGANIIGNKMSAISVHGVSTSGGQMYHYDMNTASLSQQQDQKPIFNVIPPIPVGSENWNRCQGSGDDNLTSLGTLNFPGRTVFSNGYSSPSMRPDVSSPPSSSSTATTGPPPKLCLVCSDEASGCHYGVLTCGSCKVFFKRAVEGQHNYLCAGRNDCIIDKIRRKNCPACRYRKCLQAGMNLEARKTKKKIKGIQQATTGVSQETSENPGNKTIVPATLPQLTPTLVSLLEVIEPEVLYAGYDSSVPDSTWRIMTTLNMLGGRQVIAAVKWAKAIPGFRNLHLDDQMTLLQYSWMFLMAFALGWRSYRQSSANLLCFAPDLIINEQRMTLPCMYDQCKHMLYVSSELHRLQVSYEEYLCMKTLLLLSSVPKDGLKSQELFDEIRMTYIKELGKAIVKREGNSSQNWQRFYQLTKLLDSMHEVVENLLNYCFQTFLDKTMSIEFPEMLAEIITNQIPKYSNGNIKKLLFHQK
Cytochrome P450 1A2 (Homo sapiens), sequence (P05177 whole entry, looked up): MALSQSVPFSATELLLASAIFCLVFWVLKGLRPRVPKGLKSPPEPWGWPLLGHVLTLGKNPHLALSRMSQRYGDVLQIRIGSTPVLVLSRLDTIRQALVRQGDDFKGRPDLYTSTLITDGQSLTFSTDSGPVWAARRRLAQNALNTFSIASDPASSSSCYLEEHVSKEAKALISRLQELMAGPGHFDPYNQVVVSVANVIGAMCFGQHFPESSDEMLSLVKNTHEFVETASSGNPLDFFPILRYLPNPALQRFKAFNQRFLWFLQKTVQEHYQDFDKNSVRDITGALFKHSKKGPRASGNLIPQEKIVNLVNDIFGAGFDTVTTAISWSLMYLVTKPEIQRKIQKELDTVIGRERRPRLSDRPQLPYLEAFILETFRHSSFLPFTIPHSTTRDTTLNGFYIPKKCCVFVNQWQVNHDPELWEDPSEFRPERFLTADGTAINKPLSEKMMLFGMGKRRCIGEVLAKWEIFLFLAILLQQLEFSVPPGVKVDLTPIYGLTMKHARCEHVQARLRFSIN
Lysosomal acid glucosylceramidase (Homo sapiens), sequence (P04062 whole entry, looked up): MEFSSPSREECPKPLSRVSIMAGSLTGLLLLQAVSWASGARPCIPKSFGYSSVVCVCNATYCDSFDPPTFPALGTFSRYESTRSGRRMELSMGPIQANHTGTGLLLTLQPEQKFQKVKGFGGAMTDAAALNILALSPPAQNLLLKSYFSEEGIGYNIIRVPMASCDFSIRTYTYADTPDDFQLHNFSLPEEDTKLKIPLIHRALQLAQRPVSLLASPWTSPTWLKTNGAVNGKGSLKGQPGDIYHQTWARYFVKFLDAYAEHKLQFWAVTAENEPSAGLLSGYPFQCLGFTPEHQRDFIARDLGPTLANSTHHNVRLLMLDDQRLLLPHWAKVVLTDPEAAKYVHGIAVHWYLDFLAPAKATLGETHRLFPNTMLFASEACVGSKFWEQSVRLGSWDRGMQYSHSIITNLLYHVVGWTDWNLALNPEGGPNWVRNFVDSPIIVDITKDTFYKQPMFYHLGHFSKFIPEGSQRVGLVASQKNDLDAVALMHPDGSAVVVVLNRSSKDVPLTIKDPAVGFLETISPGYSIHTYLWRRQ
3',5'-cyclic-AMP phosphodiesterase 4B (Homo sapiens), sequence (Q07343 whole entry, looked up): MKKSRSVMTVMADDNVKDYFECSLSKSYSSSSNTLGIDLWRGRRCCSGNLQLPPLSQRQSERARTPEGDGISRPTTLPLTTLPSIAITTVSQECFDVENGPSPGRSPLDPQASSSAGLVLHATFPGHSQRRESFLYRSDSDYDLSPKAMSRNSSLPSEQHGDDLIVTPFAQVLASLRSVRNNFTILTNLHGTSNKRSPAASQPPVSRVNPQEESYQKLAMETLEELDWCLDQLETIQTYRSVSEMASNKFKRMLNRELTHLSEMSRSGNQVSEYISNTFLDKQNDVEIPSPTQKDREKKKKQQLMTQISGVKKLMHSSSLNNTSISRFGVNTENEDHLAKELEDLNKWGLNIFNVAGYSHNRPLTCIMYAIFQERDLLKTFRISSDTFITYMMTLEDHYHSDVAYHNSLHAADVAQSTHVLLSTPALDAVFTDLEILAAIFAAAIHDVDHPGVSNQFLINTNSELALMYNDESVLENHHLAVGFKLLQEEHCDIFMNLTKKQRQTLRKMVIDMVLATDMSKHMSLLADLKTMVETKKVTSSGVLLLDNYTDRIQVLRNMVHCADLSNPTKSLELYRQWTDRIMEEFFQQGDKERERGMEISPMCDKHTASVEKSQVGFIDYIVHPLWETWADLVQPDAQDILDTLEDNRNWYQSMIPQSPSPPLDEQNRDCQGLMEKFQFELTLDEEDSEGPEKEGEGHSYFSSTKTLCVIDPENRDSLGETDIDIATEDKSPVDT
Ubiquitin carboxyl-terminal hydrolase 1 (Homo sapiens), sequence (O94782 whole entry, looked up): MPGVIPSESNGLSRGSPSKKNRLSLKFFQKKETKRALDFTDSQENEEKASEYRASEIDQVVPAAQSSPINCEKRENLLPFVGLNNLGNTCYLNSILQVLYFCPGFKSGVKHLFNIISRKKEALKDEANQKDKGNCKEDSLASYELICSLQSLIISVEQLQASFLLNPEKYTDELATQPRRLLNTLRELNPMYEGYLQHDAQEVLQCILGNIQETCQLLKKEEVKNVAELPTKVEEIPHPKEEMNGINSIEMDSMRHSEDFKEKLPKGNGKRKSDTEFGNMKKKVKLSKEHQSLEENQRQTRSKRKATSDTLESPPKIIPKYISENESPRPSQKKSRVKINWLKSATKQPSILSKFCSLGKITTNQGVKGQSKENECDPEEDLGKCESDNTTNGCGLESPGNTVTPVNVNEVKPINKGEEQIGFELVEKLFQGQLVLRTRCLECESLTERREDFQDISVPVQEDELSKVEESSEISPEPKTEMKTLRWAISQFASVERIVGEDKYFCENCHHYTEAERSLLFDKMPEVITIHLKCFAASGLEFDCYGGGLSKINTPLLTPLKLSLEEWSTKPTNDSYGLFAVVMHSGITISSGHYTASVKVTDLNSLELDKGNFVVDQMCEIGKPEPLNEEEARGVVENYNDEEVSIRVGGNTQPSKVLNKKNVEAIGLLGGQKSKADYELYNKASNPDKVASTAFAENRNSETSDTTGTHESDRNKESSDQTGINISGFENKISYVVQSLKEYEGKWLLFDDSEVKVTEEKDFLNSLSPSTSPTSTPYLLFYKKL
Cytochrome P450 3A4 (Homo sapiens), sequence (P08684 whole entry, looked up): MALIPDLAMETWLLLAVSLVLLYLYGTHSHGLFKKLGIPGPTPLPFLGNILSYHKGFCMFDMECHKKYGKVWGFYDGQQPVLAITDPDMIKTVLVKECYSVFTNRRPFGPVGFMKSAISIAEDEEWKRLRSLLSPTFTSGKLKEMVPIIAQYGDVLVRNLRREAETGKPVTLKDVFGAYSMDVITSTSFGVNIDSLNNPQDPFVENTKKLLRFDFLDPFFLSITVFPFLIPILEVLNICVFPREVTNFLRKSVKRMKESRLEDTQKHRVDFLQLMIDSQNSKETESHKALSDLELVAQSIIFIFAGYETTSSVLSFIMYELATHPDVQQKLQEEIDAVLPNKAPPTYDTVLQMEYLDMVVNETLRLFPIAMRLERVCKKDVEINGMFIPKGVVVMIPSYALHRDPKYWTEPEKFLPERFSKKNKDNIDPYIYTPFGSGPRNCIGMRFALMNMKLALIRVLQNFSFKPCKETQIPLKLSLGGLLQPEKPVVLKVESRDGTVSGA
Cytochrome P450 2C19 (Homo sapiens), sequence (P33261 whole entry, looked up): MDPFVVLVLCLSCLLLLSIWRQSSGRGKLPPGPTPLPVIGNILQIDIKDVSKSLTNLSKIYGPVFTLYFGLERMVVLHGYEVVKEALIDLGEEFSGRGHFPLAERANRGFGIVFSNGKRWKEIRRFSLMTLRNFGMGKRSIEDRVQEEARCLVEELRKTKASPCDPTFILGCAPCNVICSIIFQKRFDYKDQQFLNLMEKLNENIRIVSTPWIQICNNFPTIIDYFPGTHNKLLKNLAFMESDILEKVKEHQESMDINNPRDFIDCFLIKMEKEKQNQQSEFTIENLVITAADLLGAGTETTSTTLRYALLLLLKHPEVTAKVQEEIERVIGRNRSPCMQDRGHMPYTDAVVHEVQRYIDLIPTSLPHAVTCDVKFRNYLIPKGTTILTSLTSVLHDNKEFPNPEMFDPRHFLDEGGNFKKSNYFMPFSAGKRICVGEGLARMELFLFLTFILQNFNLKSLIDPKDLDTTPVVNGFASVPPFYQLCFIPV

For `COc1ccccc1-c1nc(NCc2cccnc2)c2ccccc2n1`, the Potency in [1] was more than 11.4 µM; in [3], 0.794 µM (active); in [6] it was more than 46 µM; in test [7] it was more than 46 µM. Also, the activity change, negative = inhibition in test [2] was 10.5%; in test [4], -29.2%. Moreover, the activity, negative = inhibition in test [5] is 12.9%. Besides, the Potency entry in test [8], in test [9], in test [10], in test [11], in test [12] and in test [13] was “inactive” each time. In addition, in test [14], the outcome was inactive.

Turning to `O=c1c(-c2ccc(Cl)cc2)nc2cnc(N3CCOCC3)nc2n1CCc1ccccc1`, the Potency in test [1] was more than 11.4 µM; in [3], 2 µM (active); in [6], more than 9.22 µM; in [7], more than 46 µM; in test [10] it was 15.8 µM (active). Further, the activity change, negative = inhibition was 87.9% [activator] (active) in [2] and 112% [activator] (active) in [4]. Also, the Potency entry in test [8], in test [9], in test [15], in test [11], in test [12] and in [13] was “inactive” throughout. The Potency result in test [16] is “inactive”. For the same molecule, the result in test [14] was inactive.

As for `Cc1noc(C)c1-c1nccc(N(C)Cc2ccco2)n1`, the Potency in test [1] is more than 11.4 µM; in test [3] it was 2 µM (active); in test [6], more than 46 µM; in [7] it was more than 46 µM. In addition, the activity change, negative = inhibition in [2] is 6.47%; in test [4], -3.01%. Besides, the activity, negative = inhibition in test [5] was 3.88%. In addition, the Potency entry in test [8], in [9], in [10], in test [11], in test [12] and in [13] was “inactive” each time. Besides, the result in [14] was inactive.

In the case of `CN(C)c1ccc(-c2nc(NCCc3cnc[nH]3)c3ccccc3n2)cc1`, the Potency in test [1] is 6.71 µM (active); in test [3] it was 0.631 µM (active); in test [6] it was more than 46 µM; in [7], more than 46 µM; in [15] it was 2.51 µM (active); in [17], 7.94 µM (active). In addition, the Potency in test [18] is 1.58 µM (active); in test [11], 28.2 µM (active); in test [12] it was 22.4 µM (active). The activity change, negative = inhibition in test [2] was 0.922%. In addition, the activity, negative = inhibition in test [5] is 15.6%. Also, the Potency result in test [8], in test [9], in [10], in test [13] and in [16] was “inactive” in each case. The outcome in test [14] was inactive.

In the case of `CCNc1ncc2nc(-c3cn(C)c4ccccc34)c(=O)n(Cc3ccc(F)cc3)c2n1`, the Potency in [1] was more than 11.4 µM; in test [3], 15.8 µM (active); in test [6] it was more than 9.22 µM; in test [7] it was more than 46 µM; in test [19], 2.51 µM (active). Also, the activity change, negative = inhibition was -5.76% in test [2] and 2.58% in [4]. The Potency result in [8], in [9], in test [10], in test [11], in test [12] and in test [13] was “inactive” each time. Moreover, in [16], the Potency entry was “inactive”. Moreover, the result in test [14] was inactive.

For the molecule `CN(C)C(=O)c1ccc(-c2cncnc2Nc2ccccc2)cc1`, the figures for the Potency in [1], in test [3] and in test [7] were more than 11.4 µM, 31.6 µM (active) and more than 46 µM, respectively. Besides, the activity change, negative = inhibition in [2] is -7.47%; in test [4] it was 1.8%. Moreover, the activity, negative = inhibition in test [5] is -6.42%. In addition, the Potency entry in test [8], in test [9], in [10], in test [11], in test [12] and in test [13] was “inactive” throughout. Also, the Potency result in [16] is “inactive”. Besides, the result in test [14] was inactive.
